# Data taken from PubChem BioAssay (EPA / NIEHS).
# “And” between values parts separate entries of the source, which are not always exact repeats. Equal entries are not always repeated. Records with an inconclusive call do not appear. The source made the active and inactive calls. The calls were made as follows, unless noted: active = hit-call score of the fitted dose curve at least 0.9, where 1 is the maximum; inconclusive = response in the unintended direction; inactive = score below 0.9.
# What was measured:
# [1] = tested on: DIO1 (gene 1733); test: CCTE_GLTED_hDIO1: CCTE's human Deiodinase 1 (DIO1) Inhibition Assay, Great Lakes Toxicology and Ecology Division (GLTED) Lab (AID 2283987);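 also: isolated human DIO1 enzyme in a cell-free setup rather than cells; enzyme activity read as free iodide liberated from substrate via Sandell-Kolthoff colorimetry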
# Summary of the method: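 Inhibition read as reduced iodide release: after 3 h of human DIO1 with chemical, free iodide is quantified colorimetrically (Sandell-Kolthoff cerium/arsenic reaction). Triplicate plates, DMSO baseline.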
# [2] = target: Nucleoli Translocation, AR (gene 367) (UniProt P10275); test: UPITT_HCI_U2OS_AR_TIF2_Nucleoli_Antagonist: University of Pittsburgh U2OS Androgen Receptor-Transcriptional Intermediary Factor 2 (AR-TIF2) Antagonism High Content Imaging Assay for Nucleoli Translocation (AID 2283997)
# Summary of the method: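 Antagonism is read as loss of nucleolar AR-RFP signal relative to DHT, imaged in U2OS cells also carrying GFP-TIF2. Compounds screened at 20 uM final, 0.2% DMSO; primary actives retested in triplicate.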
# [3] = target: Nucleoli Translocation, AR (gene 367) (UniProt P10275); test: UPITT_HCI_U2OS_AR_TIF2_Nucleoli_Agonist: University of Pittsburgh U2OS Androgen Receptor-Transcriptional Intermediary Factor 2 (AR-TIF2) Agonism High Content Imaging Assay for Nucleoli Translocation (AID 2283998)
# Summary of the method: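 Nucleolar translocation of AR-RFP, with TIF2-GFP coexpressed in human osteosarcoma U2OS, imaged by high-content fluorescence. Compounds tested singly at 20 uM final, confirmed in triplicate, then titrated 0.195–50 uM final; gain-of-signal relative to DMSO.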
# [4] = CCTE_Harrill_HTTr_Viability_PRF_DMEM_24hr: (Pilot) CCTE's 24-hour Cell Viability Assessment for the High-Throughput Transcriptomics (HTTr) Platform, in MCF-7 cells cultured in phenol red-free DMEM + 10% charcoal-stripped fetal bovine serum, Harrill Lab (AID 2283980; active = hit-call score of the fitted dose curve at least 0.9, where 1 is the maximum; inactive = score below 0.9)
# Summary of the method: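 Propidium iodide exclusion imaged at 24 h after dosing scores viability; cells were MCF-7 grown in phenol red-free DMEM plus 10% charcoal-stripped serum, tested in eight concentrations, fitted in both directions against DMSO.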
# [5] = CCTE_Harrill_HTTr_Apoptosis_DMEM_6hr: (Pilot) CCTE's 6-hour Apoptosis Assessment for the High-Throughput Transcriptomics (HTTr) Platform, in MCF-7 cells cultured in DMEM + 10% fetal bovine serum, Harrill Lab (AID 2283981; active = hit-call score of the fitted dose curve at least 0.9, where 1 is the maximum; inactive = score below 0.9)
# Summary of the method: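 MCF-7 cells grown in DMEM + 10% FBS were exposed for 6 hours to an eight-point dilution series. CellEvent Caspase 3/7 Green signal was imaged; activity fitted bidirectionally against DMSO.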
# [6] = CCTE_Harrill_HTTr_Apoptosis_DMEM_12hr: (Pilot) CCTE's 12-hour Apoptosis Assessment for the High-Throughput Transcriptomics (HTTr) Platform, in MCF-7 cells cultured in DMEM + 10% fetal bovine serum, Harrill Lab (AID 2283982; active = hit-call score of the fitted dose curve at least 0.9, where 1 is the maximum; inactive = score below 0.9)
# From the text: (§1) This is a cell-based assay that evaluates apoptosis using high content imaging to evaluate activation of caspase-3/7 using the CellEvent Caspase 3/7 Green detection reagent in 384-well format.One of seven assay components measured from the CCTE_Harrill_HTTr_Apoptosis assay. This was part of a pilot experiment. This is a cell-based assay that evaluates apoptosis in MCF-7 cells cultured in DMEM + 10% fetal bovine serum. High content imaging is used to evaluate activation of caspase-3/7 using the CellEvent Caspase 3/7 Green detection reagent. Measurements are taken at 12 hours after chemical dosing in 384-well format.The assay component endpoint CCTE_Harrill_HTTr_Apoptosis_DMEM_12hr was analyzed with bidirectional fitting relation to DMSO as the negative control and baseline of activity. Using a type of viability reporter, gain-of-signal activity can be used to evaluate activation of caspase-3/7 using the CellEvent Caspase 3/7 Green detection reagent to understand changes in apoptosis. To generalize the intended target to other relatable targets, this assay endpoint is annotated to cell cycle, where the subfamily is apoptosis.
# Chemicals were tested in MCF7 cells in an eight point dilution series with a twelve hour exposure duration.
# [7] = CCTE_Harrill_HTTr_Apoptosis_DMEM_24hr: (Pilot) CCTE's 24-hour Apoptosis Assessment for the High-Throughput Transcriptomics (HTTr) Platform, in MCF-7 cells cultured in DMEM + 10% fetal bovine serum, Harrill Lab (AID 2283983; active = hit-call score of the fitted dose curve at least 0.9, where 1 is the maximum; inactive = score below 0.9)
# From the text: as §1, with “24” for “12”, “CCTE_Harrill_HTTr_Apoptosis_DMEM_24hr” for “CCTE_Harrill_HTTr_Apoptosis_DMEM_12hr”
# Chemicals were tested in MCF7 cells in an eight point dilution series with a twenty-four hour exposure duration.
# [8] = CCTE_Harrill_HTTr_Apoptosis_PRF_DMEM_6hr: (Pilot) CCTE's 6-hour Apoptosis Assessment for the High-Throughput Transcriptomics (HTTr) Platform, in MCF-7 cells cultured phenol red-free DMEM + 10% charcoal-stripped fetal bovine serum, Harrill Lab (AID 2283984; active = hit-call score of the fitted dose curve at least 0.9, where 1 is the maximum; inactive = score below 0.9)
# From the text: This is a cell-based assay that evaluates apoptosis using high content imaging to evaluate activation of caspase-3/7 using the CellEvent Caspase 3/7 Green detection reagent in 384-well format.One of seven assay components measured from the CCTE_Harrill_HTTr_Apoptosis assay. This was part of a pilot experiment. This is a cell-based assay that evaluates apoptosis in MCF-7 cells cultured in phenol red-free DMEM + 10% charcoal-stripped fetal bovine serum. High content imaging is used to evaluate activation of caspase-3/7 using the CellEvent Caspase 3/7 Green detection reagent. Measurements are taken at 6 hours after chemical dosing in 384-well format.The assay component endpoint CCTE_Harrill_HTTr_Apoptosis_PRF_DMEM_6hr was analyzed with bidirectional fitting relation to DMSO as the negative control and baseline of activity. Using a type of viability reporter, gain-of-signal activity can be used to evaluate activation of caspase-3/7 using the CellEvent Caspase 3/7 Green detection reagent to understand changes in apoptosis. To generalize the intended target to other relatable targets, this assay endpoint is annotated to cell cycle, where the subfamily is apoptosis.
# Chemicals were tested in MCF7 cells in an eight point dilution series with a six hour exposure duration.
# [9] = CCTE_Harrill_HTTr_Apoptosis_PRF_DMEM_12hr: (Pilot) CCTE's 12-hour Apoptosis Assessment for the High-Throughput Transcriptomics (HTTr) Platform, in MCF-7 cells cultured in phenol red-free DMEM + 10% charcoal-stripped fetal bovine serum, Harrill Lab (AID 2283985; active = hit-call score of the fitted dose curve at least 0.9, where 1 is the maximum; inactive = score below 0.9)
# Summary of the method: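 Caspase-3/7 activity by CellEvent Green high content imaging after 12 h compound exposure (eight concentrations) in MCF-7 grown in phenol red-free DMEM plus 10% charcoal-stripped serum; DMSO as baseline.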
# [10] = CCTE_Harrill_HTTr_Apoptosis_PRF_DMEM_24hr: (Pilot) CCTE's 24-hour Apoptosis Assessment for the High-Throughput Transcriptomics (HTTr) Platform, in MCF-7 cells cultured in phenol red-free DMEM + 10% charcoal-stripped fetal bovine serum, Harrill Lab (AID 2283986; active = hit-call score of the fitted dose curve at least 0.9, where 1 is the maximum; inactive = score below 0.9)
# Summary of the method: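 Eight concentrations tested for 24 h on MCF-7 grown in charcoal-stripped serum, phenol red-free DMEM. High content imaging of CellEvent Caspase 3/7 Green signal gives apoptosis read-out, fitted both ways relative to DMSO.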
# Sequence of Nucleoli Translocation, AR (gene 367) (P10275 whole entry, looked up): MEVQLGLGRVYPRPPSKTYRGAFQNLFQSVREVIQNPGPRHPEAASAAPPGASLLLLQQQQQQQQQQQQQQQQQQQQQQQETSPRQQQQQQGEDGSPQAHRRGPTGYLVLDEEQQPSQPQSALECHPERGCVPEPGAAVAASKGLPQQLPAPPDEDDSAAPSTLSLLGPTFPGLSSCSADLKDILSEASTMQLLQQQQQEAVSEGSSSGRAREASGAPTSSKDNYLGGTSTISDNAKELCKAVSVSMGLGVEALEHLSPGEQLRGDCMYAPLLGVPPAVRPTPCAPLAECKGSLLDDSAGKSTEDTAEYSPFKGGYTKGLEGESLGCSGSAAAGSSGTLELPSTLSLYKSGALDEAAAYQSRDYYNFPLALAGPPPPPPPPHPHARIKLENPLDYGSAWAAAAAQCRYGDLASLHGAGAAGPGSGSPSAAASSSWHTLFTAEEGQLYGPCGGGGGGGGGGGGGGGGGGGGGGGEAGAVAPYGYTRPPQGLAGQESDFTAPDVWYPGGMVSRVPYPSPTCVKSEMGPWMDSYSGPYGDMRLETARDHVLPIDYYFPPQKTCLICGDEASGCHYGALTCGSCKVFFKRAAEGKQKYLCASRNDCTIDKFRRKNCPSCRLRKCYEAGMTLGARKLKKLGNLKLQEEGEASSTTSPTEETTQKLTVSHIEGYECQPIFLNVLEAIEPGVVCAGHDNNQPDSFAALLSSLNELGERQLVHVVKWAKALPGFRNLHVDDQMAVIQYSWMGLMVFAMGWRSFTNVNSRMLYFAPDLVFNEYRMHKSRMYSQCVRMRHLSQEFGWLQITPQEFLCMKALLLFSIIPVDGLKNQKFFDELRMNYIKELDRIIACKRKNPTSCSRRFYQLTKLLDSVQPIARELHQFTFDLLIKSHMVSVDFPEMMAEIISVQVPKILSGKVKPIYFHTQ
structure (smiles),measurement,setting,value
O=C(O)C(F)(F)C(F)(F)C(F)(F)C(F)(F)C(F)(F)C(F)(F)C(F)(F)C(F)(F)C(F)(F)F,AC50,[1],103 µM (active) and 70.6 µM (active)
C=CC(=O)NCNC(=O)C=C,outcome,[2],inactive
same,outcome,[3],inactive
O=C(NC(=O)c1c(F)cccc1F)Nc1cc(Cl)c(OC(F)(F)C(F)F)c(Cl)c1,outcome,[2],inactive
same,outcome,[3],inactive
O=C(N[C@H]1CN2CCC1CC2)c1cc2ccoc2cn1,outcome,[2],inactive
same,outcome,[3],inactive
c1ccc(-c2ccccc2)cc1,outcome,[2],inactive
same,outcome,[3],inactive
CCOC(=O)C(O)(c1ccc(Cl)cc1)c1ccc(Cl)cc1,AC50,[2],13.3 µM (active)
same,AC50,[3],50 µM (active)
NS(=O)(=O)C(F)(F)C(F)(F)C(F)(F)C(F)(F)C(F)(F)C(F)(F)C(F)(F)C(F)(F)F,AC50,[1],26.8 µM (active)
same,AC50,[2],82.7 µM (active)
same,AC50,[3],30.9 µM (active)
CCCCCCCCOC(=O)c1ccccc1C(=O)OCCCCCCCC,outcome,[2],inactive
CC1=C2C[C@H]3[C@@H](CC=C4C[C@@H](O)CC[C@@]43C)[C@@H]2CC[C@]12O[C@@H]1C[C@H](C)CN[C@H]1[C@H]2C,outcome,[2],inactive
same,outcome,[3],inactive
CCC(C)(c1ccc(O)cc1)c1ccc(O)cc1,outcome,[4],inactive
same,outcome,[5],inactive
same,outcome,[6],inactive
same,outcome,[7],inactive
same,outcome,[8],inactive
same,outcome,[9],inactive
same,outcome,[10],inactive
CC#Cc1cc(C)nc(Nc2ccccc2)n1,AC50,[1],27 µM (active)
c1cc2ccc3cccc4ccc(c1)c2c34,outcome,[2],inactive
same,outcome,[3],inactive
Cc1ccccc1CO[C@@H]1C[C@@]2(C(C)C)CC[C@]1(C)O2,outcome,[2],inactive
same,outcome,[3],inactive
CC(C)(c1ccccc1)c1ccc(O)cc1,outcome,[4],inactive
same,outcome,[5],inactive
same,outcome,[6],inactive
same,outcome,[7],inactive
same,outcome,[8],inactive
same,outcome,[9],inactive
same,outcome,[10],inactive
CCCCCCCCCC[N+](C)(C)CCCCCCCCCC,AC50,[1],40.7 µM (active)
CCNc1nc(NC(C)C)nc(SC)n1,outcome,[2],inactive
CCC(=O)O[C@H]1CC[C@H]2[C@@H]3CCC4=CC(=O)CC[C@]4(C)[C@H]3CC[C@]12C,AC50,[3],0.00109 µM (active)
CCCCCCCCCc1ccc(O)cc1,AC50,[1],90.3 µM (active)
